Assay outcomes deposited in PubChem BioAssay by National Center for Advancing Translational Sciences (NCATS).
Tau fluor cs = counter-screen for tau fibril formation inhibitors; tau K18 P301L Alexa594 fluorescence, heparin fibrillization; Potency, µM (top dose mostly 57.7 µM), inactives show top-dose activity change, negative = decrease; 280,000 compounds, 0.93% hits; AID 1463; also: nearly all actives have a fitted effect of over 55% in size
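Human K18 P301L tau (15 uM unlabeled plus 0.24 uM Alexa 594-labeled, final) in 100 mM sodium acetate pH 7 was mixed with compound and 20 uM heparin and incubated 6 hr at 37 C.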
Tau fibril ThT = tau fibrillization inhibition (ThT binding); P10636; recombinant tau K18 P301L (four-repeat tau fragment), heparin-induced fibrillization, ThT fluorescence; Potency, µM (series often up to 57.4 µM), without a hit: top-dose activity, negative = inhibition, hits mostly inhibitors; 270,000 compounds, 2.1% hits; also: nearly all actives have a fitted effect of over 55% in size
Target sequence (P10636 561-689 P618L limits assumed): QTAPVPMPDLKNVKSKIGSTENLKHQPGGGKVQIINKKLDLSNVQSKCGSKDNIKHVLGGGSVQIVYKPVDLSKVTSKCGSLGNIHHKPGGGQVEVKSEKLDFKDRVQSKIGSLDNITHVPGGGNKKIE
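Heparin-induced fibrillization of the P301L-mutant K18 repeat-domain fragment of human tau was followed by ThT binding in quantitative high-throughput format.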
Tau fibril FP = blocks human tau fibril formation measured by polarization; P10636; K18 P301L tau heparin fibrillization, Alexa594 FP, 6 h; Potency, µM (series often up to 57.7 µM), for the others: top-dose activity, negative = inhibition, most hits filed as inhibitors; 280,000 compounds, 0.39% hits; AID 1468; also: nearly all actives have a fitted effect of over 55% in size
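Quantitative HTS format: compounds meet 15 uM recombinant K18 P301L tau and Alexa 594-tau tracer in 100 mM sodium acetate pH 7; 20 uM heparin triggers fibrillization at 37 C over 6 hr; FP gives the signal.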
Sfp inh = blocks B. subtilis Sfp PPTase activity. Q9F4F7. Biochemical Sfp PPTase activity, qHTS. Potency, µM, inactives show largest response in the series, negative = inhibition, actives largely listed as inhibitors. 310,000 compounds, 3.5% hits;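 also: the enzyme is Sfp with the accession as filed and its product quenches rhodamine fluorescence; 0% = enzyme reaction without inhibitor and -100% = no enzyme wells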
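Fluorescence-quenching assay: 15 nM Sfp-PPTase preincubated 15 min at room temperature with compound, then 5 uM rhodamine-CoA and 12.5 uM BHQ-2-labelled YbbR peptide added. Fluorescence (ex 525/em 598 nm) read at start and after 30 min; difference gives rate.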
VDR inhibitor = vitamin D3 receptor (human) inhibition; VDR-SRC2-3 peptide fluorescence polarization, 2 h; Potency, µM, for inactives: max response, negative = inhibition, most hits filed as inhibitors; P11473; AID 504847; 400,000 compounds, 0.93% hits
Target sequence (P11473 whole entry, looked up): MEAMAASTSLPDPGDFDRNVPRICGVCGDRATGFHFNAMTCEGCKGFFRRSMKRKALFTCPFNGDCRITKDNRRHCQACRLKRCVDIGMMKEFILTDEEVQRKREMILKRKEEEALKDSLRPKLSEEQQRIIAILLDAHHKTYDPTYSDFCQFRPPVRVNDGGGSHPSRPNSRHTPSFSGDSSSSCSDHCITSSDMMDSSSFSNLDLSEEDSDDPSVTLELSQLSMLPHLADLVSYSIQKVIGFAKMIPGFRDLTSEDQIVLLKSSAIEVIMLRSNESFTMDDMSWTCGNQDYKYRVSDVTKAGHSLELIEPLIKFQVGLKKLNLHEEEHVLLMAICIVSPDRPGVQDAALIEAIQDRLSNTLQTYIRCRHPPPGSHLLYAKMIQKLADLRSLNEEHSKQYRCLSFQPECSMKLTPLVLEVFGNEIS
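FP read-out; VDR + SRC2-3 coactivator peptide; 23 nl compound by pintool; 2 h RT incubation; reagents held at 4 deg C, protected from light.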
PLK1 PBD block = blocks phosphopeptide binding to human PLK1 polo-box domain; AID 720504; Potency, µM, for inactives: max response, negative = inhibition, most hits filed as inhibitors; 360,000 compounds, 2.8% hits; Plk1 PBD binding of FITC phosphopeptide, fluorescence polarization; also: series mostly up to about 57 µM; nearly all actives have a fitted effect of over 65% in size
The depositor's hits bear a star; ? = inconclusive; . = no result given; ! = not active in a repeat; [ ] = another dose, or the depositor's remark. Hits are enriched below; roughly 6% of the tested compounds scored in any of these assays. Calls follow the shape of the dose curve; as a rule, active = well fitted curve in the direction sought with a large enough effect; inconclusive = small, poorly fitted or top-dose-only effect, or another doubt; inactive = no such curve, though single readings can be large; an effect the other way counts as inactive or inconclusive. Unless noted, % is scaled to controls: 0 for no effect and ±100 for the full control effect; potency is read from the fitted curve at half-maximal effect.

SMILES	Tau fluor cs	Tau fibril ThT	Tau fibril FP	Sfp inh	VDR inhibitor	PLK1 PBD block
Cc1cc(C)cc(C(=O)N(C)[C@H](Cc2ccc(-c3ccccc3)cc2)C(=O)N[C@@H](Cc2c[nH]c3ccccc23)C(=O)O)c1	-16%	?	-8%	5%	?	.
CCN1CCN(c2cc(C)c3cc(NC(=O)c4cccc(Cl)c4)ccc3n2)CC1	14µM*[quencher]	?	7%	.	-2%	.
Cc1ccc(S(=O)(=O)CCCS(=O)(=O)c2ccc(C)cc2)cc1	-3%	-4%	1%	4%	-5%	-2%
CC(C)Oc1ccc(F)cc1-c1cc(C(=O)NCc2ccc(F)cc2)[nH]n1	.	.	.	.	.	1%
O=C(NCC(c1cccs1)S(=O)(=O)c1cccs1)c1ccc(Cl)cc1 (stereo not given)	-18%	-4%	?	.	9%	.
COc1ccc(CCC(=O)Nc2c(-c3ccc(N(C)C)cc3)[nH][nH]c2=O)cc1	.	.	.	.	.	21µM*
O=C(c1ccco1)n1c(=S)nc2ccccn21	-5%	?	?	-21%	?	25µM*
CCC(=O)N(Cc1ccco1)c1nc(C(=O)Nc2ccc(Cl)cc2)c(C)s1	-23%	-6%	-2%	20µM*	?	?
Cc1cccc(N2C(=O)/C(=C/c3cccnc3)SC2=S)c1	-6%	?	8%	14%	-13%	-10%
C/C(=N/NC(=O)c1ccc(Br)o1)c1cccc(NC(=O)c2ccc(C)o2)c1	-5%	?	-1%	8%	?	7.5µM*
CN(C(=O)CSc1nc2c(c(=O)[nH]1)CCCC2)C1CCCCC1	1%	-4%	3%	2%	-12%	27µM*
COc1ccc(OC)c(-c2nn(-c3ccccc3)cc2C(=O)NC2(C)CCS(=O)(=O)C2)c1 (stereo not given)	.	.	.	.	.	-7%
O=Nc1ccc2oc(=O)ccc2c1	-24%	?	?	.	13µM*	.
Cc1ccc(Cn2c(=O)c3cccnc3n(CC(=O)Nc3cccc(C(F)(F)F)c3)c2=O)cc1	-10%	13%	18µM*!	?	1%	-15%
CCc1cc(C(=O)N=Nc2c(O)[nH]c3c(Br)cc(Br)cc23)c2ccccc2n1	?	7.1µM*	-1%	-15%	-22%	-12%
O=C(NCCc1ccccc1)c1ccc2c(=O)[nH]c3c(C(=O)NCC4CCCO4)sc(=S)n3c2c1 (stereo not given)	.	.	.	-27%	79µM*	30µM*
N#C/C(=N\Nc1ccc(Cl)cc1)C(N)=S	-23%	.	11%	-13%	-29%	-17%
CCN1CCCC1Cn1c(-c2ccccc2)nc2c(NC3CCCCC3)nc(C)nc21 (stereo not given)	-6%	-8%	-1%	17%	.	.
COc1cccc(C(=O)Nc2cccc(C(=O)OCc3cc(=O)n4c(C)csc4n3)c2)c1	-7%	-7%	-14%	.	10%	.
COc1ccc(NC(=O)Nc2nc3c(s2)CCCC3)cc1	18µM*[quencher]	?	5%	-6%	-8%	4%
O=C(CSc1nnc(-c2cccnc2)n1-c1ccccc1)Nc1ccccn1	1%	-4%	-4%	4%	-18%	3.4µM*
O=c1[nH]c(-c2ccccn2)nc2ccccc12	0%	-2%	-3%	79µM*	22%	3%
CN(C(=O)c1cc(-c2cccs2)nn1-c1ccccc1)C1CCS(=O)(=O)C1 (stereo not given)	.	.	.	.	.	2%
O=C1C=C(NCc2ccccc2)c2ccccc2C1=O	-25%	14µM*	?	22µM*	2µM*	?
Cc1ccc(F)c(C2C3C=CCC(C)C3C(=O)N2Cc2ccccc2)c1 (stereo not given)	.	.	.	-14%	?	.
SMILES	Tau fluor cs	Tau fibril ThT	Tau fibril FP	Sfp inh	VDR inhibitor	PLK1 PBD block
Cc1ccc(NC2=C(N3CCCCC3)C(=O)c3ccccc3C2=O)cc1	-25%	-15%	-5%	-13%	-53%	-11%
O=C(CN1CCc2ccccc21)NC(=O)NCc1ccccc1	-23%	-14%	5%	12%	-6%	27µM*
COc1ccc(CNC(=O)CSCc2ccccc2Cl)cc1	-5%	-2%	3%	-10%	-12%	-16%
COc1ccc(Nc2ncc(C(=O)N3CCN(c4ccc(OC)cc4)CC3)c3ccccc23)cc1	14µM*[quencher]	?	?	.	-4%	.
Cc1ccc(-c2cc(-c3ccccc3)nc(N/N=C/c3cccnc3)n2)cc1	.	.	.	.	-3%	-14%
Cc1cccc(-n2ncc(C(=O)NCc3ccccn3)c2C2CCN(C(=O)OC(C)(C)C)CC2)c1	-16%	-14%	-7%	.	27%	.
COc1ccc(OC)c2[nH]c(=O)c(CCNC(=S)NC(C)(C)C)cc12	-6%	1%	-3%	8%	0%	-10%
Cc1cc(C)c2[nH]c(=O)c(C(c3nnnn3CC3CCCO3)N3CCCC(C)C3)cc2c1 (stereo not given)	-15%	32µM*	?	22µM*	-2%	-4%
CCOC(=O)c1cnn(-c2cc(Oc3ccccc3)ncn2)c1N	-8%	?	-6%	23%	5%	5%
Fc1ccc(-c2csc3ncnc(Cl)c23)cc1	-7%	-2%	10%	-3%	?	21µM*
Cc1ccc(Cl)cc1N1CCN(C(=O)C2CCN(S(=O)(=O)c3c(C)nn(C)c3C)CC2)CC1	-13%	-21%	-8%	17%	-6%	-2%
O=C(CSc1oc(-c2ccco2)nc1S(=O)(=O)c1ccc(Br)cc1)c1ccccc1	?	-14%	-18%	.	5%	.
COc1cccc(CN2CCNC(=O)C2CC(=O)N(C)CCC2CCOCC2)c1 (stereo not given)	.	.	.	4%	-4%	-14%
CCCCCCC(=O)N(O)C1CC(=O)N(c2ccc(C)cc2)C1=O (stereo not given)	1%	?	15%	20µM*	32µM*	27µM*
OCCNCCOc1ccccc1-c1ccccc1	-3%	0%	2%	2%	-5%	-6%
Cc1ccc(CNS(=O)(=O)c2ccc3[nH]c4c(c3c2)CCCCC4)cc1	?	3%	?	.	8%	.
Cc1ccc(NC(=O)[C@@H](c2ccccc2)N2Cc3ccccc3C2=O)cc1F	-21%	1%	-18%	.	3%	.
CC(=O)c1ccc(N2CCN(c3ccc(S(=O)(=O)NCCCN(C)C)cc3[N+](=O)[O-])CC2)cc1	-9%	10µM*	4%	-13%	-11%	0%
